From PubChem BioAssay AID624330 (Southern Research Specialized Biocontainment Screening …, 2012)
The whole screen tested about 340,000 compounds, of which about 2,100 (0.62%) were called active.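 How the source made its calls: active means first-screen hits whose inhibition reached a set limit at any dose in the follow-up dose series; inconclusive means inhibition above the set first-screen limit but never retested; inactive means the rest.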 Only a sample is shown. Potency and affinity values are given separately.

Each molecule was assayed against Rac GTPase-activating protein 1 (Homo sapiens) (UniProt Q9H0H5) (assay: MgcRacGAP GTPase-activating activity inhibitors, confirmation, biochemical, ADP Hunter fluorescence, primary and confirmatory (AID 624330;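 further: fluorescence reports GDP produced by GAP-driven GTP hydrolysis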)). Conditions: MgcRacGAP-stimulated Rac1 GTP hydrolysis, at 30 µM, active compounds read high, GST-tagged Rac1 F28L mutant substrate.
Chain of Rac GTPase-activating protein 1 (Homo sapiens) (Q9H0H5 whole entry, looked up): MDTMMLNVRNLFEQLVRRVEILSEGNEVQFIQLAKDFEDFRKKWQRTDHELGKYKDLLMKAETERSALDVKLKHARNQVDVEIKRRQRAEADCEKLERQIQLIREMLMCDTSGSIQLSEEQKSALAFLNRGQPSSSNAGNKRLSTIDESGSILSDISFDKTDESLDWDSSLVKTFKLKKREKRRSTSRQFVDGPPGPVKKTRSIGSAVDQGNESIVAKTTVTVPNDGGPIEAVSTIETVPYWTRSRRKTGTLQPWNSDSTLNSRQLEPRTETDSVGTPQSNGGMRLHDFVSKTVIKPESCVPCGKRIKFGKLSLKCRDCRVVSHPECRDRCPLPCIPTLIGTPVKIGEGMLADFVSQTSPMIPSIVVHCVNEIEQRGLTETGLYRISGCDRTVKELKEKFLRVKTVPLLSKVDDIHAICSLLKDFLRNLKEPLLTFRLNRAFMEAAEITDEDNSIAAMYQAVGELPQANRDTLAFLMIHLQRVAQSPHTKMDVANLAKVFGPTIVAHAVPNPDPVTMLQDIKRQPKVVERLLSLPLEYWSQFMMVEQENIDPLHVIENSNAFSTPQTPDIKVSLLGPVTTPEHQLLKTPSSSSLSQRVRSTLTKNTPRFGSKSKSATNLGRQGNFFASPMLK

inhibition, inactive:
Cc1ccc(S(=O)(=O)N2CCN(CN3C(=O)CC4(CCCC4)C3=O)CC2)cc1 1.32%
COc1cc(/C=N/n2c(C3CCCCC3)n[nH]c2=S)cc(Br)c1O 12.6%
COc1cc(/C=N/n2c(C3CCCCC3)n[nH]c2=S)cc(OC)c1O 15.8%
C=CCOc1ccc(/C=N/n2nnnc2N)cc1OC 12.5%
COc1cc(/C=N/n2nnnc2N)ccc1OC(C)=O 23.6%
CCOc1ccc(/C=N/n2nnnc2N)cc1OCC 9.77%
COc1ccc(/C=N/n2nnnc2N)cc1OC 8.91%
O=C(/C=C\c1ccco1)NC(=S)Nc1ccccc1O 15.2%
COc1cccc(NC(=S)NC(=O)c2cccnc2)c1 13.8%
CN(C)C1=NCCN1CCCC1CCCC1 4.05%
CC(C)N(Cc1nccn1C)C(=O)C1CCC(=O)N(CCc2ccccc2)C1 (stereo unspecified) 12.2%
Cc1ccc(/C(N)=N/OC(=O)CCCc2ccccc2)cc1 7.16%
COc1ccc2c(N)c(C(=O)NN)[nH]c2c1 27.6%
CCOC(=O)Nc1c(C(=O)OC)[nH]c2cccc(OC)c12 9.48%
COC(=O)c1cc(S(=O)(=O)NC2CCC(C)CC2)cn1C (stereo unspecified) 0.48%
Cc1ccc(OCCC(=O)OCC(=O)NC(=O)NCc2ccccc2)cc1 3.66%
CN=c1scc(C)n1/N=C/c1ccc2c(c1)OCO2 18.6%
CN=c1scc(-c2cccs2)n1/N=C/c1ccccc1O 23.1%
Cc1ccc(CN2CCN(/N=C/c3ccc(O)c(O)c3)CC2)cc1 31.8%
Cc1nnc(C)n1/N=C/c1ccc(O)cc1 13%
CCN=c1scc(C)n1/N=C/c1ccsc1 25.8%
CN=c1scc(C)n1/N=C/c1ccc(O)c(O)c1O -36.1%
Cn1nnnc1SCCNCc1cccnc1 -1.39%
COC(=O)c1ccc(NC(=O)C(=O)N2CCN(C(=S)Nc3cccc(OC)c3)CC2)cc1 7.83%
Cc1ccc(C)c(C(=O)C(C)Sc2nc3nn(-c4ccccc4)c(=O)c-3c3n2CCCCC3)c1 (stereo unspecified) -2.59%
Cc1ccc2nsnc2c1NC(=O)COc1ccccc1F 11.1%
O=C(/C=C/c1ccco1)NCCc1ccccc1 6.75%
O=C(/C=C/c1ccco1)NC(=S)Nc1ccccc1 10.7%
O=C(O)CCCCCNC(=O)/C=C/c1ccco1 5.1%
CC(=O)c1ccc(NC(=S)NC(=O)/C=C/c2ccco2)cc1 21.8%
COc1ccccc1OCC(=O)Nc1cc(C(F)(F)F)ccc1-n1cncn1 0.07%
COc1cccc(C#Cc2c(C=O)n(C)c3ccccc23)c1 8.82%
Cc1cn(CC(=O)NCc2ccc(N(C)C)cc2)c(=O)[nH]c1=O 11.4%
CCOc1ccc(CNC(=O)c2ccc3c(c2)N(CC)CCS3)cc1 14%
c1ccc(Nc2cccc3c(Nc4ccccc4)cccc23)cc1 8.14%
Nc1cc(C(=O)O)ccc1Nc1ccccc1 25.7%
Nc1cccc(Nc2ccccc2)c1 8.97%
Nc1ccc(Nc2ccccc2N)cc1 24.3%
O=C(O)c1ccccc1Nc1cccc(C(F)(F)F)c1 8.9%
Nc1cc(C(F)(F)F)ccc1Nc1ccccc1 6.27%
CCOc1cc(N2CCOCC2)c(OCC)cc1NC(=O)COC(=O)c1ccc(Cl)nc1 1.55%
O=C(Nc1cccc(-c2csc(Nc3ccc(Cl)cc3)n2)c1)c1ccccc1 2.45%
N#Cc1c(-c2ccccc2)cc(C2CC2)nc1SCC(=O)O 12.8%
COc1ccc(OC)c(/C=N/Nc2nncn2/N=C/c2cc(OC)ccc2OC)c1 6.03%
COc1cc(/C=N\Nc2nncn2N)ccc1OC(C)=O -4.26%
COc1cccc(/C=N/Nc2nn3cnnc3c3ccccc23)c1 19.3%
COc1cccc(/C=N/Nc2nn3cnnc3c3ccccc23)c1O 7.65%
Oc1cccc(/C=N/Nc2nn3cnnc3c3ccccc23)c1 24.6%
COc1ccc(/C=N/Nc2nn3cnnc3c3ccccc23)cc1 13.1%
CC(C)Cn1c(=O)c(-[n+]2ccccc2)c([O-])c2ccccc21 12.6%
O=C(OCc1ccccc1)N1CCC2CC1c1cc(Cl)ccc12 (stereo unspecified) 2.05%
Cc1nn(-c2ncc(C(F)(F)F)cc2Cl)c(=O)n1-c1ccccc1Cl 5.45%
CCCS(=O)(=O)NCc1cn2cccc(C)c2n1 4.87%
CC(=O)N1CCN(c2ccc([N+](=O)[O-])c(NCC3CCCO3)c2)CC1 (stereo unspecified) 7.45%
COc1cc(C(=O)OCn2nnc3ccccc3c2=O)cc(OC)c1OC 5.8%
COc1ccc(NC(=O)c2noc3c2CCC3)cc1 14.6%
COc1ccc(C2C3=C(CC(C)(C)CC3=O)Oc3ncn4nc(-c5cccnc5)nc4c32)cc1 (stereo unspecified) 1.38%
O=C(CCCc1c[nH]c2ccccc12)N[C@@H](Cc1c[nH]c2ccccc12)C(=O)O 9.15%
COc1cccc(CNC(=O)C2CCCN(S(C)(=O)=O)C2)c1 (stereo unspecified) -2.27%
CC(C)(C)c1nc2ccc(NS(=O)(=O)c3ccc(F)c(F)c3F)cc2[nH]1 -2.67%
CS(=O)(=O)Nc1ccc(C(=O)Nc2ccccc2Sc2ccccc2)cc1 9.8%
Cc1nc(CN(C)Cc2nc(Cc3cccc(F)c3)no2)cs1 5.6%
O=S(=O)(NC(=NC1CCCCC1)c1ccccc1)c1ccccc1 4.1%
COc1ccc(NC2CCCN(C(=O)CCc3cccc(Cl)c3)C2)cc1 (stereo unspecified) -4.43%
Cc1ccc(NC2CCCN(C(=O)CCc3scnc3C)C2)cc1C (stereo unspecified) 10.7%
COc1ccc(CCC(=O)N2CCCC(Nc3ccccc3)C2)cc1OC (stereo unspecified) 3.2%
CC(C)c1ccc(NC2CCCN(C(=O)CCc3cn[nH]c3)C2)cc1 (stereo unspecified) 11.8%
O=C(CCc1ccccc1)N1CCCC(Nc2ccc(F)cc2)C1 (stereo unspecified) 5.33%
COc1ccc(CCC(=O)N2CCCC(Nc3ccc(OC)cc3)C2)cc1 (stereo unspecified) -28.9%
Cc1ccc(NC2CCCN(C(=O)CCc3cn[nH]c3)C2)cc1C (stereo unspecified) 14.1%
Cc1ncsc1CCC(=O)N1CCCC(Nc2ccc(C(C)C)cc2)C1 (stereo unspecified) 5.76%
